# In PubChem BioAssay (EPA / NIEHS):
# Results filed as inconclusive are left out. The source made the active and inactive calls. The calls were made as follows, unless noted: active = hit-call score of the fitted dose curve at least 0.9, where 1 is the maximum; inactive = score below 0.9.
# How the values were obtained:
# [1] = read-out: Transforming Growth Factor (TGFB1), TGFB1 (gene 7040); assay: LTEA_HepaRG_TGFB1: Life Technologies and Expression Analysis (LTEA) Assay for Transforming Growth Factor (TGFB1) Transporter using HepaRG (AID 2283533); settings: mRNA level, 48 h; actives raise or lower the signal
# Procedure, shortened: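 Differentiated human HepaRG cells in serum-free induction medium were exposed in duplicate for 48 h to eight concentrations (top 100 uM, half-log steps, 0.5% DMSO). TGFB1 mRNA was quantified by qRT-PCR, normalized to ACTB, GAPDH, POLR2A, and fitted bidirectionally against DMSO.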
# TIMP1, TIMP1 (gene 7076) = assay: LTEA_HepaRG_TIMP1: Life Technologies and Expression Analysis (LTEA) Assay for TIMP1 using HepaRG (AID 2283534); settings: mRNA level, 48 h; actives raise or lower the signal
# Procedure, shortened: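 Differentiated human HepaRG cells in serum-free induction medium were exposed 48 h to chemicals (8 half-log concentrations, top 100 uM, 0.5% DMSO). TIMP1 mRNA was quantified by TaqMan qRT-PCR, normalized to ACTB/GAPDH/POLR2A; bidirectional fit versus DMSO.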
# [2] = read-out: Tumor necrosis factor receptor 1 (TNFRSF1A), TNFRSF1A (gene 7132); assay: LTEA_HepaRG_TNFRSF1A: Life Technologies and Expression Analysis (LTEA) Assay for Tumor necrosis factor receptor 1 (TNFRSF1A) using HepaRG (AID 2283535); settings: mRNA level, 48 h; actives raise or lower the signal
# Procedure, shortened: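 Differentiated human HepaRG cells were exposed in duplicate for 48 h in serum-free induction medium to eight concentrations (top 100 uM, half-log steps, 0.5% DMSO). TNFRSF1A mRNA was quantified by qRT-PCR, normalized to ACTB, GAPDH and POLR2A, then fitted bidirectionally against DMSO.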
# [3] = read-out: Thyroid Hormone Responsive (THRSP), THRSP (gene 7069); assay: LTEA_HepaRG_THRSP: Life Technologies and Expression Analysis (LTEA) Assay for Thyroid Hormone Responsive (THRSP) using HepaRG (AID 2283536); settings: mRNA level, 48 h; actives raise or lower the signal
# Procedure, shortened: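 qRT-PCR read-out (Fluidigm TaqMan), housekeeping-normalized (ACTB/GAPDH/POLR2A). HepaRG, 48 h chemical exposure, 8-pt half-log series from 100 uM in 0.5% DMSO, duplicates. Bidirectional curve fit vs 0.5% DMSO baseline.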
# [4] = read-out: Cellular tumor antigen p53 (Homo sapiens) (UniProt P04637); assay: LTEA_HepaRG_TP53: Life Technologies and Expression Analysis (LTEA) Assay for Tumor Protein P53 (TP53) using HepaRG (AID 2283537); settings: mRNA level, 48 h; actives raise or lower the signal
# Procedure, shortened: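 Gain or loss of TP53 mRNA signal is scored relative to 0.5% DMSO after 48 h chemical treatment of HepaRG liver cells, tested in duplicate at eight half-log concentrations up to 100 uM.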
# [5] = read-out: UDP glucuronosyltransferase (UGT1A1), UGT1A1 (gene 54658); assay: LTEA_HepaRG_UGT1A1: Life Technologies and Expression Analysis (LTEA) Assay for UDP glucuronosyltransferase (UGT1A1) using HepaRG (AID 2283538); settings: mRNA level, 48 h; actives raise or lower the signal
# Procedure, shortened: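 mRNA induction or loss of UGT1A1, by TaqMan qRT-PCR, in duplicate HepaRG wells after 48 h exposure to half-log dilutions topping at 100 uM; DMSO (0.5%) served as baseline.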
# [6] = read-out: UDP glucuronosyltransferase (UGT1A6), UGT1A6 (gene 54578); assay: LTEA_HepaRG_UGT1A6: Life Technologies and Expression Analysis (LTEA) Assay for UDP glucuronosyltransferase (UGT1A6) using HepaRG (AID 2283539); settings: mRNA level, 48 h; actives raise or lower the signal
# Procedure, shortened: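 Human HepaRG cells were dosed for 48 h in serum-free induction medium with 0.5% DMSO vehicle, eight-point half-log series from 100 uM, in duplicate. UGT1A6 mRNA was measured by qRT-PCR, normalized to ACTB, GAPDH, POLR2A, and fitted bidirectionally against DMSO.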
# [7] = read-out: X-box binding protein 1 (XBP1), XBP1 (gene 7494); assay: LTEA_HepaRG_XBP1: Life Technologies and Expression Analysis (LTEA) Assay for X-box binding protein 1 (XBP1) using HepaRG (AID 2283540); settings: mRNA level, 48 h; actives raise or lower the signal
# Procedure, shortened: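 Differentiated human HepaRG cells in serum-free induction medium were exposed in duplicate for 48 h to eight half-log concentrations up to 100 uM in 0.5% DMSO. XBP1 mRNA was quantified by qRT-PCR, normalised to ACTB, GAPDH and POLR2A, with bidirectional fitting against DMSO.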
# [8] = LTEA_HepaRG_LDH_cytotoxicity: Cytotoxicity Assessment in the Life Technologies and Expression Analysis (LTEA) Assay (AID 2283563; active = hit-call score of the fitted dose curve at least 0.9, where 1 is the maximum;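 as to AC50: LDH activity released into spent culture medium as a marker of cell death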)
# Procedure, shortened: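 Differentiated human HepaRG cells, plated 48 h beforehand, were switched to serum-free induction medium and exposed for 48 h to eight half-log concentrations (top 100 uM) in 0.5% DMSO. LDH was measured in spent medium; activity was fitted relative to DMSO vehicle.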
# [9] = ATG_XTT_Cytotoxicity: Cytotoxicity Assessment in the Attagene TRANS-FACTORIAL HepG2 Assay (AID 2283584; active = hit-call score of the fitted dose curve at least 0.9, where 1 is the maximum)
# Procedure, shortened: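 HepG2 human liver cells, transiently transfected with multiple GAL4-UAS reporter units, were dosed and read at 24 h by XTT as cell number. Loss of signal was fitted relative to DMSO negative control baseline.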
# Sequence of Cellular tumor antigen p53 (Homo sapiens) (P04637 whole entry, looked up): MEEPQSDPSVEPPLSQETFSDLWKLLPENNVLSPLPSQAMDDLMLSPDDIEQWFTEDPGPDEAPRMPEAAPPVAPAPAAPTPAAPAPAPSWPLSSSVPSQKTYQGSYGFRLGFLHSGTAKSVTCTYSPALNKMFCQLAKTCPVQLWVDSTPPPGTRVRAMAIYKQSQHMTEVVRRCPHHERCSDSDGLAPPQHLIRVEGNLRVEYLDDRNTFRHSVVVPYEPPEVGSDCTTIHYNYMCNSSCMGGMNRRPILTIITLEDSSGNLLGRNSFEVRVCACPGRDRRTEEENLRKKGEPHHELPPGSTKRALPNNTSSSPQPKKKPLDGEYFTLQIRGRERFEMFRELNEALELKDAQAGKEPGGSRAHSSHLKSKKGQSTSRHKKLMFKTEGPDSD
SMILES,outcome [1],"outcome (TIMP1, TIMP1 (gene 7076))",outcome [2],outcome [3],outcome [4],outcome [5],outcome [6],outcome [7],outcome [8],outcome [9],AC50 [3],AC50 [4],AC50 [5],AC50 [6],AC50 [8],AC50 [1],"AC50 (TIMP1, TIMP1 (gene 7076))",AC50 [2],AC50 [7]
CCOP(=S)(OCC)SCn1c(=O)oc2cc(Cl)ccc21,inactive,inactive,inactive,inactive,inactive,inactive,inactive,inactive,inactive,inactive,,,,,,,,,
CCCCOC(=O)c1ccccc1C(=O)OCCCC,inactive,inactive,inactive,inactive,inactive,inactive,inactive,inactive,inactive,inactive,,,,,,,,,
CNC(=S)S,inactive,inactive,inactive,inactive,inactive,inactive,inactive,inactive,inactive,inactive,,,,,,,,,
CC(C)Oc1cc(-n2nc(C(C)(C)C)oc2=O)c(Cl)cc1Cl,inactive,inactive,inactive,,,,,inactive,,inactive,11.8 µM (active),86.3 µM (active),1.41 µM (active),76.5 µM (active),84.6 µM (active),,,,
CCCC1COC(Cn2cncn2)(c2ccc(Cl)cc2Cl)O1 (configuration not stated),,inactive,inactive,,,,,inactive,,inactive,7.44 µM (active),34.3 µM (active),35.8 µM (active),59.5 µM (active),32 µM (active),27.3 µM (active),,,
C#CCOS(=O)OC1CCCCC1Oc1ccc(C(C)(C)C)cc1 (configuration not stated),,,,inactive,,,,inactive,,inactive,,58.4 µM (active),27.5 µM (active),26.4 µM (active),29.3 µM (active),50 µM (active),26.5 µM (active),26.1 µM (active),
CCCCNC(=O)OCC#CI,inactive,inactive,inactive,,inactive,,inactive,,inactive,inactive,50 µM (active),,24.9 µM (active),,,,,,50 µM (active)
COc1ccc(C(c2ccc(OC)cc2)C(Cl)(Cl)Cl)cc1,inactive,inactive,inactive,,,,,inactive,,inactive,81.7 µM (active),66.7 µM (active),12 µM (active),79.2 µM (active),83.4 µM (active),,,,
CCCCC(CC)COC(=O)c1ccccc1C(=O)OCC(CC)CCCC (configuration not stated),inactive,inactive,inactive,inactive,inactive,,inactive,inactive,inactive,inactive,,,9.29 µM (active),,,,,,
OC(c1ccc(Cl)cc1)(c1cncnc1)c1ccccc1Cl (configuration not stated),,,inactive,,,,,inactive,,inactive,86.4 µM (active),70.7 µM (active),91.1 µM (active),74.1 µM (active),70.1 µM (active),50 µM (active),50 µM (active),,
CON(C)C(=O)Nc1ccc(Cl)c(Cl)c1,inactive,inactive,inactive,,,,inactive,inactive,inactive,inactive,11.4 µM (active),69.8 µM (active),32.5 µM (active),,,,,,
Oc1ccccc1-c1ccccc1,inactive,inactive,inactive,inactive,inactive,inactive,inactive,inactive,inactive,inactive,,,,,,,,,
C=CCC1=C(C)C(OC(=O)C2C(C=C(C)C)C2(C)C)CC1=O (configuration not stated),inactive,inactive,inactive,inactive,inactive,inactive,inactive,inactive,inactive,inactive,,,,,,,,,
COC(=O)N(OC)c1ccccc1COc1ccn(-c2ccc(Cl)cc2)n1,,,,,,,,inactive,,inactive,7.22 µM (active),78.5 µM (active),82.4 µM (active),73.3 µM (active),71.5 µM (active),50 µM (active),68.4 µM (active),77.1 µM (active),
COC(=O)C(C)Oc1ccc(Oc2ccc(Cl)cc2Cl)cc1 (configuration not stated),inactive,inactive,inactive,,inactive,,inactive,inactive,inactive,,40 µM (active),,20.7 µM (active),,,,,,
CCNc1nc(Cl)nc(NC(C)C)n1,inactive,inactive,inactive,inactive,inactive,,inactive,inactive,inactive,inactive,,,18.1 µM (active),,,,,,
CC(C)(C)c1ccc(CSc2cnn(C(C)(C)C)c(=O)c2Cl)cc1,inactive,,inactive,,,inactive,,,,inactive,9.85 µM (active),2.82 µM (active),,18.8 µM (active),3.02 µM (active),,26.9 µM (active),,2.71 µM (active)
CC1=C(C(=O)Nc2ccccc2)SCCO1,inactive,inactive,inactive,,inactive,,inactive,inactive,inactive,,17 µM (active),,50 µM (active),,,,,,
CNC(=O)ON=CC(C)(C)SC,inactive,inactive,inactive,inactive,inactive,inactive,inactive,inactive,inactive,inactive,,,,,,,,,
C=CC1(C)OC(=O)N(c2cc(Cl)cc(Cl)c2)C1=O (configuration not stated),inactive,inactive,inactive,inactive,inactive,,inactive,inactive,inactive,inactive,,,22.7 µM (active),,,,,,
Cc1cc(Cl)ccc1OCC(=O)O,inactive,inactive,inactive,inactive,inactive,inactive,inactive,inactive,inactive,inactive,,,,,,,,,
COc1nc(NC(C)C)nc(NC(C)C)n1,inactive,inactive,inactive,inactive,inactive,,inactive,inactive,inactive,inactive,,,11.4 µM (active),,,,,,
COc1cnc(OC)n2nc(NS(=O)(=O)c3c(OCC(F)F)cccc3C(F)(F)F)nc12,inactive,inactive,inactive,,inactive,,inactive,inactive,inactive,inactive,50 µM (active),,19 µM (active),,,,,,
COP(=S)(OC)Oc1nc(Cl)c(Cl)cc1Cl,inactive,inactive,inactive,inactive,inactive,inactive,inactive,inactive,inactive,inactive,,,,,,,,,
CCOC(=O)C(Cl)Cc1cc(-n2nc(C)n(C(F)F)c2=O)c(F)cc1Cl (configuration not stated),inactive,inactive,inactive,inactive,inactive,,inactive,inactive,inactive,,,,38.2 µM (active),,,,,,
